# From publication PMC11062922 (Nature Chemical Biology, 2023)
# Like-named read-outs stand apart in the source and are kept apart here.
# Assays:
# Design in all cases: species or system human, MV4-11 + K-562 + COLO205 + SK-N-BE2 + OVCAR-8
# ARAF = conditions: read-out: apparent Kd; compound concentrations: 100 nM and 1000 nM (sheet 'Samples'), CATDS: 5.7058151547421603E-2; n = 1
# AURKB = conditions: read-out: apparent Kd, n = 1
# CDK10 = conditions: read-out: apparent Kd; compound concentrations: 100 nM and 1000 nM (sheet 'Samples'), CATDS: 4.7356603246951401E-2; n = 1
# EIF2AK1 = conditions: read-out: apparent Kd, compound concentrations: 100 nM and 1000 nM (sheet 'Samples'), n = 1
# FN3K = conditions: read-out: apparent Kd; compound concentrations: 100 nM and 1000 nM (sheet 'Samples'), CATDS: 5.2169605073521003E-2; n = 1
# ICK = conditions: read-out: apparent Kd; compound concentrations: 100 nM and 1000 nM (sheet 'Samples'), CATDS: 4.7896181585756002E-2; n = 1
# LATS1 = conditions: read-out: apparent Kd; compound concentrations: 100 nM and 1000 nM (sheet 'Samples'), CATDS: 4.4770495584516998E-2; n = 1
# MAP2K5 = conditions: read-out: apparent Kd; compound concentrations: 100 nM and 1000 nM (sheet 'Samples'), CATDS: 0.11655274425704; n = 1
# MAP3K2 = conditions: read-out: apparent Kd; compound concentrations: 100 nM and 1000 nM (sheet 'Samples'), CATDS: 4.6082371307615597E-2; n = 1
# MAP3K4 = conditions: read-out: apparent Kd; compound concentrations: 100 nM and 1000 nM (sheet 'Samples'), CATDS: 4.8228704879059399E-2; n = 1
# MAP4K1 = conditions: read-out: apparent Kd; compound concentrations: 100 nM and 1000 nM (sheet 'Samples'), CATDS: 4.8558197444370697E-2; n = 1
# MAP4K2 = conditions: read-out: apparent Kd; compound concentrations: 100 nM and 1000 nM (sheet 'Samples'), CATDS: 5.6009475369740498E-2; n = 1
# MAP4K3 = conditions: read-out: apparent Kd; compound concentrations: 100 nM and 1000 nM (sheet 'Samples'), CATDS: 7.0202424980237099E-2; n = 1
# NEK1 = conditions: read-out: apparent Kd; compound concentrations: 100 nM and 1000 nM (sheet 'Samples'), CATDS: 8.0496381389801502E-2; n = 1
# NEK2 = conditions: read-out: apparent Kd; compound concentrations: 100 nM and 1000 nM (sheet 'Samples'), CATDS: 4.3015896259207202E-2; n = 1
# PKMYT1 = conditions: read-out: apparent Kd; compound concentrations: 100 nM and 1000 nM (sheet 'Samples'), CATDS: 4.44842965705885E-2; n = 1
# PTK6 = conditions: read-out: apparent Kd; compound concentrations: 100 nM and 1000 nM (sheet 'Samples'), CATDS: 5.5693628002095402E-2; n = 1
# RAF1 = conditions: read-out: apparent Kd; compound concentrations: 100 nM and 1000 nM (sheet 'Samples'), CATDS: 4.9993718202349699E-2; n = 1
# DDR1 = conditions: read-out: apparent Kd, n = 1
# DDR2 = conditions: read-out: apparent Kd, n = 1
# EPHA7 = conditions: read-out: apparent Kd; compound concentrations:100 nM and 1000 nM (sheet 'Samples'); n = 1
# EPHB6 = conditions: read-out: apparent Kd, n = 1
# FLT3 = conditions: read-out: apparent Kd, n = 1
# FLT4 = conditions: read-out: apparent Kd, n = 1
# JAK2 = conditions: read-out: apparent Kd; compound concentrations:100 nM and 1000 nM (sheet 'Samples'); n = 1
# RET = conditions: read-out: apparent Kd, n = 1
# AURKA = conditions: read-out: apparent Kd, compound concentrations: 100 nM and 1000 nM (sheet 'Samples'), n = 1
# BUB1 = conditions: read-out: apparent Kd, compound concentrations: 100 nM and 1000 nM (sheet 'Samples'), n = 1
# CSNK1D = conditions: read-out: apparent Kd, compound concentrations: 100 nM and 1000 nM (sheet 'Samples'), n = 1
# CSNK1E = conditions: read-out: apparent Kd; compound concentrations: 100 nM and 1000 nM (sheet 'Samples'), CATDS: 4.0450014161249097E-2; n = 1
# GAK = conditions: read-out: apparent Kd, compound concentrations: 100 nM and 1000 nM (sheet 'Samples'), n = 1
# LIMK2 = conditions: read-out: apparent Kd; compound concentrations: 100 nM and 1000 nM (sheet 'Samples'), CATDS: 3.6080783188173302E-2; n = 1
# NQO2 = conditions: read-out: apparent Kd; compound concentrations: 100 nM and 1000 nM (sheet 'Samples'), CATDS: 0.178299559019577; n = 1
# PDGFRB = conditions: read-out: apparent Kd; compound concentrations: 100 nM and 1000 nM (sheet 'Samples'), CATDS: 5.3358090976632598E-2; n = 1
# RIPK2 = conditions: read-out: apparent Kd; compound concentrations: 100 nM and 1000 nM (sheet 'Samples'), CATDS: 3.9651452900350902E-2; n = 1
# RIPK3 = conditions: read-out: apparent Kd; compound concentrations: 100 nM and 1000 nM (sheet 'Samples'), CATDS: 3.2567224991893698E-2; n = 1
# SIK2 = conditions: read-out: apparent Kd; compound concentrations: 100 nM and 1000 nM (sheet 'Samples'), CATDS: 4.1786415024185397E-2; n = 1
# TGFBR1 = conditions: read-out: apparent Kd; compound concentrations: 100 nM and 1000 nM (sheet 'Samples'), CATDS: 3.3015845196466199E-2; n = 1
# TGFBR2 = conditions: read-out: apparent Kd; compound concentrations: 100 nM and 1000 nM (sheet 'Samples'), CATDS: 3.2296969977490597E-2; n = 1
# TNK1 = conditions: read-out: apparent Kd; compound concentrations: 100 nM and 1000 nM (sheet 'Samples'), CATDS: 4.85220574572469E-2; n = 1
# CIT = conditions: read-out: apparent Kd; compound concentrations: 100 nM and 1000 nM (sheet 'Samples'), CATDS: 0.144210490801775; n = 1
# MAPK10 = conditions: read-out: apparent Kd; compound concentrations: 100 nM and 1000 nM (sheet 'Samples'), CATDS: 0.135593379838652; n = 1
# MAPK14 = conditions: read-out: apparent Kd; compound concentrations: 100 nM and 1000 nM (sheet 'Samples'), CATDS: 0.115463865520786; n = 1
# MAPK9 = conditions: read-out: apparent Kd; compound concentrations: 100 nM and 1000 nM (sheet 'Samples'), CATDS: 0.122740421728674; n = 1
# MAPKAPK2 = conditions: read-out: apparent Kd; compound concentrations: 100 nM and 1000 nM (sheet 'Samples'), CATDS: 0.10049167184689101; n = 1
# AXL = conditions: read-out: apparent Kd; compound concentrations:100 nM and 1000 nM (sheet 'Samples'); n = 1
# ERBB3 = conditions: read-out: apparent Kd; compound concentrations:100 nM and 1000 nM (sheet 'Samples'); n = 1
# MAP3K1 = conditions: read-out: apparent Kd; compound concentrations:100 nM and 1000 nM (sheet 'Samples'); n = 1
# ZAK = conditions: read-out: apparent Kd; compound concentrations:100 nM and 1000 nM (sheet 'Samples'); n = 1
# CDC42 = conditions: read-out: apparent Kd; compound concentrations: 100 nM and 1000 nM (sheet 'Samples'), CATDS: 0.132933221213999; n = 1
# GSK3A = conditions: read-out: apparent Kd; compound concentrations: 100 nM and 1000 nM (sheet 'Samples'), CATDS: 0.398799931633807; n = 1
# GSK3B = conditions: read-out: apparent Kd; compound concentrations: 100 nM and 1000 nM (sheet 'Samples'), CATDS: 0.29957385679939402; n = 1
# [1] = compound concentrations:100 nM and 1000 nM (sheet 'Samples')
smiles,measurement,setting,value
Cc1ccccc1CC(=O)N1CCc2cc(-c3cn(C)c4ncnc(N)c34)ccc21 [GSK2603346A],potency estimated from few doses,ARAF,942 nM
same,potency estimated from few doses,"AURKB; compound concentrations: 100 nM and 1000 nM (sheet 'Samples'), CATDS: 7.6313270646160003E-2",547 nM
same,potency estimated from few doses,CDK10,1450 nM
same,potency estimated from few doses,EIF2AK1; CATDS: 9.9444074650609393E-2,360 nM
same,potency estimated from few doses,FN3K,1140 nM
same,potency estimated from few doses,ICK,1410 nM
same,potency estimated from few doses,LATS1,1680 nM
same,potency estimated from few doses,MAP2K5,287 nM
same,potency estimated from few doses,MAP3K2,1550 nM
same,potency estimated from few doses,MAP3K4,1380 nM
same,potency estimated from few doses,MAP4K1,1360 nM
same,potency estimated from few doses,MAP4K2,979 nM
same,potency estimated from few doses,MAP4K3,632 nM
same,potency estimated from few doses,NEK1,501 nM
same,potency estimated from few doses,NEK2,1890 nM
same,potency estimated from few doses,PKMYT1,1710 nM
same,potency estimated from few doses,PTK6,991 nM
same,potency estimated from few doses,RAF1,1260 nM
Nc1ncnc2occ(-c3ccc(NC(=O)Nc4cc(C(F)(F)F)ccc4F)cc3)c12 [GW770249A_KCGS],potency estimated from few doses,AURKB; [1],1400 nM
same,potency estimated from few doses,DDR1; [1],122 nM
same,potency estimated from few doses,DDR2; [1],529 nM
same,potency estimated from few doses,EPHA7,1760 nM
same,potency estimated from few doses,EPHB6; [1],1000 nM
same,potency estimated from few doses,FLT3; [1],215 nM
same,potency estimated from few doses,FLT4; [1],114 nM
same,potency estimated from few doses,JAK2,871 nM
same,potency estimated from few doses,RET; [1],17.1 nM
Cn1cc(-c2ccc3c(c2)CCN3C(=O)Cc2cc(F)cc(F)c2F)c2c(N)ncnc21 [GSK2634140A],potency estimated from few doses,"AURKB; compound concentrations: 100 nM and 1000 nM (sheet 'Samples'), CATDS: 0.49376947402656801",1300 nM
same,potency estimated from few doses,EIF2AK1; CATDS: 0.50638977254874895,1240 nM
CCCCc1nn2ncccc2c1-c1ccnc(Nc2ccc(N3CCN(C)CC3)cc2)n1 [GW684941X],potency estimated from few doses,AURKA; CATDS: 4.2728158523190798E-2,853 nM
same,potency estimated from few doses,"AURKB; compound concentrations: 100 nM and 1000 nM (sheet 'Samples'), CATDS: 4.3580096723042298E-2",809 nM
same,potency estimated from few doses,BUB1; CATDS: 4.7022132934679002E-2,667 nM
same,potency estimated from few doses,CSNK1D; CATDS: 5.89125677268394E-2,400 nM
same,potency estimated from few doses,CSNK1E,993 nM
same,potency estimated from few doses,"DDR1; compound concentrations: 100 nM and 1000 nM (sheet 'Samples'), CATDS: 6.5674707070784599E-2",320 nM
same,potency estimated from few doses,"DDR2; compound concentrations: 100 nM and 1000 nM (sheet 'Samples'), CATDS: 3.7339921381228602E-2",1270 nM
same,potency estimated from few doses,"EPHB6; compound concentrations: 100 nM and 1000 nM (sheet 'Samples'), CATDS: 3.6673450698806898E-2",1340 nM
same,potency estimated from few doses,"FLT3; compound concentrations: 100 nM and 1000 nM (sheet 'Samples'), CATDS: 0.27087793421716799",32.5 nM
same,potency estimated from few doses,"FLT4; compound concentrations: 100 nM and 1000 nM (sheet 'Samples'), CATDS: 4.30316479834668E-2",837 nM
same,potency estimated from few doses,GAK; CATDS: 7.8479207153445404E-2,227 nM
same,potency estimated from few doses,LIMK2,1420 nM
same,potency estimated from few doses,NQO2,58.6 nM
same,potency estimated from few doses,PDGFRB,496 nM
same,potency estimated from few doses,"RET; compound concentrations: 100 nM and 1000 nM (sheet 'Samples'), CATDS: 0.111645797001171",122 nM
same,potency estimated from few doses,RIPK2,1050 nM
same,potency estimated from few doses,RIPK3,2080 nM
same,potency estimated from few doses,SIK2,906 nM
same,potency estimated from few doses,TGFBR1,1970 nM
same,potency estimated from few doses,TGFBR2,2150 nM
same,potency estimated from few doses,TNK1,618 nM
Fc1ccc(-c2nn3c(OCC(F)(F)F)cccc3c2-c2ccncc2)cc1 [GW514784X],potency estimated from few doses,BUB1; CATDS: 0.17934012366879401,448 nM
same,potency estimated from few doses,CIT,646 nM
same,potency estimated from few doses,CSNK1D; CATDS: 0.10890792541592099,1160 nM
same,potency estimated from few doses,GAK; CATDS: 0.122345585139645,890 nM
same,potency estimated from few doses,MAPK10,725 nM
same,potency estimated from few doses,MAPK14,1010 nM
same,potency estimated from few doses,MAPK9,884 nM
same,potency estimated from few doses,MAPKAPK2,1420 nM
Cl.O=C(Nc1ccc(Oc2ccc3[nH]c(NC(=O)c4ccco4)nc3c2)cc1)Nc1cc(C(F)(F)F)ccc1F [GW683134A_KCGS],potency estimated from few doses,AXL,1640 nM
same,potency estimated from few doses,ERBB3,1130 nM
same,potency estimated from few doses,MAP3K1,2000 nM
same,potency estimated from few doses,RET; [1],498 nM
same,potency estimated from few doses,ZAK,2150 nM
Cc1[nH]nc2c1N=C(c1ccccc1F)c1cc(C#N)ccc1N2 [RO0275062-000],potency estimated from few doses,AURKA; CATDS: 0.171682106860061,496 nM
same,potency estimated from few doses,"AURKB; compound concentrations: 100 nM and 1000 nM (sheet 'Samples'), CATDS: 0.172202722003443",492 nM
same,potency estimated from few doses,CDC42,1240 nM
same,potency estimated from few doses,GSK3A,88.7 nM
same,potency estimated from few doses,GSK3B,143 nM
